Activity calls are given as the source filed them.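 The calls were made as follows, unless noted: active = inhibition at or above 50% at 10 µM; inactive = inhibition below 50%.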

By inhibition is commonly meant the drop in the measured response relative to a control, in per cent.

A short description of test [1]: inhibitors of TNFa-induced NFkB p65 translocation, primary screen, imaging, HUVEC, MLSMR starter and 10KST1 sets (AID 438;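 active = inhibition above 20% together with a positive visual image hit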;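 also: compound added about 3h40 before a 20 min TNFalpha stimulation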;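 as to inhibition: signal is the nuclear over cytoplasmic p65 intensity ratio per well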). As to conditions: HUVEC TNFa-induced p65 nuclear translocation; cell count: measured here: nuclei count (cytotoxicity indicator), at 2.08 µM; inhibition: at 2 µM, stronger effect = higher value, 0% TNFa-plus-vehicle, 100% no-TNFa wells.
Test [2] in a line: reduction of polyQ htt aggregates in cells – imaging, exon1htt(103Q)mCFP cells, high-content imaging, primary screen (AID 483;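 active = visual image review flags a hit and inhibition of aggregation exceeds 20%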;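 also: compound exposure lasted 3 days before fixation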;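 as to nuclei count: percent of the per-plate median nuclei count of sample wells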). As to conditions: exon1htt(103Q)mCFP cell line, aggregate imaging, at 2 µM; inhibition of aggregation: stronger effect = higher value; nuclei count: measured here: cell count, toxicity.
A short description of test [3]: endothelial E-selectin expression blockers – imaging, HUVEC, immunofluorescence, MLSMR starter and 10KST1 sets, primary screen (AID 487;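 active = visually confirmed hit in the image check and inhibition above 20%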;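 as to inhibition: signal is fraction of cell area covered by stained E-selectin grains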;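 as to nuclei count: 100% = median nuclei count of all wells on the same plate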). As to conditions: HUVEC TNFalpha-induced E-selectin immunofluorescence imaging, at 2 µM; inhibition: stronger effect = higher value; nuclei count: measured here: cell number, toxicity.
The target of test [4] is Voltage-gated potassium channel subunit beta-2 (Rattus norvegicus) (UniProt P62483). Description: inhibitors of rat Kvbeta2 reductase activity – biochemical, NADPH fluorescence, primary screen (AID 622;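 active = fluorescence slope higher than the sample average by over 3 SD, cut at about -0.22 in these data, passing the limit was not always enough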;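 also: slope of raw intensity against log time taken from 70 to 1610 s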). The settings on record: recombinant KvBeta, 4-cyanobenzaldehyde reduction, at 10 µM, stronger effect = higher value.
Test [5] has the same target. Description: enhancers of rat Kvbeta2 NADPH turnover – biochemical, NADPH fluorescence, primary screen (AID 623;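 active = NADPH fluorescence slope more negative than the mean of all samples by about 3 SD, 99.7% confidence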;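 also: fluorescence intensity change per second fitted from 20 to 320 s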). As to conditions: Recombinant KvBeta, NADPH fluorescence decrease slope, 10 min; at 10 µM; stronger effect = lower value.
In test [6] the target is Alpha-2C adrenergic receptor (Homo sapiens) (UniProt P18825). Description: compounds altering alpha2C-coupled GIRK flux – cell-based, HEK293 alpha2C/GIRK1/2, thallium flux, primary screen (AID 624;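 active = fluorescence slope after compound addition differing from the mean of all screened samples at 99.7% confidence, in either direction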;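 also: slope of fluorescence ratio to pre-addition baseline per second over 15 to 24 s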). As to conditions: thallium flux BTC fluorescence, at 10 µM, actives lie on both sides.
Test [7] is described as follows: blockers of RIG-like receptor reporter activation – cell-based, Sendai virus stimulus, luciferase, 10K MLSCN set, TLR/RLR signaling modifier project, primary screen (AID 602276).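 Also: firefly luciferase from ISG56 promoter only with Renilla not read in this screen; 0% = Sendai virus plus DMSO and 100% = medium plus DMSO without virus.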 The settings on record: HEK293 RL24 IRF3 luciferase reporter, at 10 µM, stronger effect = higher value. For orientation: In a reporter assay the amount or activity of a reporter protein is the signal.

The nature of test [8]: TLR3 IRF3 reporter activation blockers – cell-based, poly I:C stimulus, luciferase, 10K MLSCN set, primary screen (AID 602277;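 active = inhibition of the reporter signal at or above 50%; inactive = inhibition below 50%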). As to conditions: HEK293-TLR3 RL24 IRF3 luciferase reporter, at 10 µM, stronger effect = higher value.

Voltage-gated potassium channel subunit beta-2 (Rattus norvegicus), sequence (P62483 whole entry, looked up): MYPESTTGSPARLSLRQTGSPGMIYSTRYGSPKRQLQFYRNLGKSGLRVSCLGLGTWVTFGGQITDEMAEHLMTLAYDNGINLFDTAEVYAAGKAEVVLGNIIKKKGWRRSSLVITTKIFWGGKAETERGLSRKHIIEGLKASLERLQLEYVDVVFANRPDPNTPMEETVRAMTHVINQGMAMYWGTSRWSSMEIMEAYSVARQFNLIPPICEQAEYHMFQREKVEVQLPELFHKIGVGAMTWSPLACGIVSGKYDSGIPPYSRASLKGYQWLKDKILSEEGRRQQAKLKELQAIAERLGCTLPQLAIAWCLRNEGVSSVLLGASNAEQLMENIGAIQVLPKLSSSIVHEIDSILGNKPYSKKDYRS
Alpha-2C adrenergic receptor (Homo sapiens), sequence (P18825 whole entry, looked up): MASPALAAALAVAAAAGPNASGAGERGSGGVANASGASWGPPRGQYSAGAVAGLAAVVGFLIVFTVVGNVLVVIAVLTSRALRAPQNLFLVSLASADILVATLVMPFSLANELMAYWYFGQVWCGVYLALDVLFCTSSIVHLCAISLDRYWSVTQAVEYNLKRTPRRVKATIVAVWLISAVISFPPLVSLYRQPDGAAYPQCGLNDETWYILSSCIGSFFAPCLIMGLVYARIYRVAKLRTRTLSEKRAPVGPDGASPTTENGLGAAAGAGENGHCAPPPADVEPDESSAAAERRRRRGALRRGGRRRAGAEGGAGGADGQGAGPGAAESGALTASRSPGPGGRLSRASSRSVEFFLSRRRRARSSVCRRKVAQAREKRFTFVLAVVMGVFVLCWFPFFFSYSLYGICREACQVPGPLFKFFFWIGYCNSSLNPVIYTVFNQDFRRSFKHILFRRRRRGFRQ

`CCOCCCNC(=O)CC1Oc2ccc(C)cc2NC1=O` (centres undefined): the cell count in test [1] turned out to be 595. For the same compound, the inhibition was -6.2% (inactive) in test [1], -6.5% (inactive) in test [3], 5.01% (inactive) in test [7] and 19.8% (inactive) in test [8]. Besides, in test [2], the inhibition of aggregation is 8.5% (inactive). Moreover, the nuclei count in test [2] was 107%; in test [3], 121%. Besides, the fluorescence slope in test [4] is -0.525 (inactive). In addition, the NADPH fluorescence slope in test [5] was -3.6e-05 (inactive). Besides, in test [6], the slope was 0.00596 (inactive).

`CCN(CC)CC(C)CNC(=O)CC(C(=O)N1CCc2ccccc21)n1ccnc1` (centres undefined): in test [1], the cell count amounted to 604. Further, the inhibition in test [1] was -10% (inactive); in test [3], -125% (inactive); in test [7], 3.93% (inactive); in test [8], 11% (inactive). In addition, in test [2], the inhibition of aggregation is 10.7% (inactive). Moreover, the values for the nuclei count in test [2] and in test [3] were 98.5% and 110%, respectively. For the same compound, in test [4], the fluorescence slope is -0.464 (inactive). Further, the NADPH fluorescence slope in test [5] was 6.1e-05 (inactive). Also, in test [6], the slope is 0.00462 (inactive).

As for `C=CCn1c(SCc2ccc(C#N)cc2)nnc1-c1cccc(Cl)c1`, in test [1], the cell count stood at 397. The inhibition in test [1] is -11.3% (inactive); in test [3], -62.4% (inactive); in test [7], 11.7% (inactive); in test [8] it was 35.5% (inactive). The inhibition of aggregation in test [2] is 10.7% (inactive). In addition, the nuclei count came to 95.4% in test [2] and 187% in test [3]. In test [4], the fluorescence slope is -0.421 (inactive). For the same compound, the NADPH fluorescence slope in test [5] is -4.1e-05 (inactive). In addition, the slope in test [6] is 0.00297 (inactive).

Regarding `C=CCn1c2ccccc2c2nnc(SCC(=O)NC(C(=O)OC)C(C)C)nc21` (centres undefined), the cell count in test [1] was 787. Moreover, the inhibition was -1.4% (inactive) in test [1], -83.9% (inactive) in test [3], 14.6% (inactive) in test [7] and 27.7% (inactive) in test [8]. Besides, the inhibition of aggregation in test [2] is 10.3% (inactive). Also, the nuclei count came out at 104% in test [2] and 103% in test [3]. In addition, in test [4], the fluorescence slope was -0.424 (inactive). For the same compound, in test [5], the NADPH fluorescence slope was -0.000127 (inactive). For the same compound, the slope in test [6] is 0.00508 (inactive).

Take `Cc1cc2n(n1)C(c1ccccc1)Nc1ccccc1-2` (centres undefined): in test [1], the cell count came to 410. Also, the inhibition in test [1] is -1.3% (inactive); in test [3] it was -13.2% (inactive); in test [7], -11.9% (inactive); in test [8], -26.7% (inactive). Moreover, the inhibition of aggregation in test [2] was -2.5% (inactive). Also, the nuclei count in test [2] was 101%; in test [3], 119%. In addition, in test [4], the fluorescence slope was -0.512 (inactive). Further, the NADPH fluorescence slope in test [5] is -3.7e-05 (inactive). Moreover, the slope in test [6] is 0.00459 (inactive).

Regarding `O=C(NCc1ccco1)c1ccccc1Nc1ccc(F)cc1`, the cell count in test [1] stood at 575. Besides, the inhibition in test [1] was -7.2% (inactive); in test [3], -30.4% (inactive); in test [7], 5.52% (inactive); in test [8], -2.76% (inactive). In test [2], the inhibition of aggregation was 47.6% (active). The results for the nuclei count in test [2] and in test [3] were 67.1% and 103%, respectively. For the same compound, in test [4], the fluorescence slope was -0.308 (inactive). The NADPH fluorescence slope in test [5] is -5e-05 (inactive). The slope in test [6] was 0.00433 (inactive).

As to `Cc1cc(C)c2c(=O)n(CC(=O)N3CCC(Cc4ccccc4)CC3)sc2n1`, the cell count in test [1] came out at 611. The inhibition in test [1] is 16.6% (inactive); in test [3] it was -6.1% (inactive); in test [7] it was 20.7% (inactive); in test [8], 46.2% (inactive). Moreover, the inhibition of aggregation in test [2] is 3% (inactive). The results for the nuclei count in test [2] and in test [3] were 104% and 121%, respectively. The fluorescence slope in test [4] is -0.559 (inactive). In test [5], the NADPH fluorescence slope was -6.7e-06 (inactive). Moreover, the slope in test [6] is 0.00614 (inactive).

With `CCC(C)Nc1nc2c(c(=O)n(C)c(=O)n2C)n1Cc1ccc(F)cc1` (centres undefined), the cell count in test [1] stood at 436. Also, the inhibition in test [1] is 14.8% (inactive); in test [3], -18.5% (inactive); in test [7], 15.9% (inactive); in test [8], 23.7% (inactive). The inhibition of aggregation in test [2] was 9.6% (inactive). Moreover, the nuclei count in test [2] stood at 100%; in test [3] it was 106%. In test [4], the fluorescence slope was -0.617 (inactive). Also, in test [5], the NADPH fluorescence slope was -3.2e-05 (inactive). In addition, in test [6], the slope was 0.00579 (inactive).

With `CC1CCN(S(=O)(=O)c2cccc(C(=O)Nc3ccccn3)c2)CC1`, the cell count in test [1] came out at 338. Moreover, the inhibition in test [1] is -4.3% (inactive); in test [3] it was 4.5% (inactive); in test [7] it was 18.4% (inactive); in test [8], 23.9% (inactive). For the same compound, the inhibition of aggregation in test [2] was 26.3% (inactive). Further, the results for the nuclei count in test [2] and in test [3] were 78% and 90.4%, respectively. Further, the fluorescence slope in test [4] was -0.338 (inactive). In addition, the NADPH fluorescence slope in test [5] was -4.1e-05 (inactive). In addition, the slope in test [6] was 0.00478 (inactive).

For the compound `O=C(NCc1ccccc1)c1cc(-c2ccco2)on1`, in test [1], the cell count was found to be 445. Besides, the inhibition is -0.9% (inactive) in test [1], -18.9% (inactive) in test [3], -27.8% (inactive) in test [7] and -74.9% (inactive) in test [8]. In addition, in test [2], the inhibition of aggregation was -0.2% (inactive). Also, the results for the nuclei count in test [2] and in test [3] were 102% and 103%, respectively. For the same compound, the fluorescence slope in test [4] is -0.506 (inactive). In addition, the NADPH fluorescence slope in test [5] was -3.5e-05 (inactive). For the same compound, the slope in test [6] is 0.00556 (inactive).

On to `O=C(c1cccc(F)c1)N1CCc2ccccc21`, for which the cell count in test [1] amounted to 490. Further, the inhibition was 3.5% (inactive) in test [1], -9.7% (inactive) in test [3], 0.0423% (inactive) in test [7] and 27.3% (inactive) in test [8]. In test [2], the inhibition of aggregation was -1.6% (inactive). The nuclei count came out at 107% in test [2] and 114% in test [3]. Moreover, the fluorescence slope in test [4] was -0.478 (inactive). The NADPH fluorescence slope in test [5] was -1.8e-05 (inactive). Moreover, the slope in test [6] was 0.0055 (inactive).

`COc1ccccc1NCN1C(=O)CCC1=O`: in test [1], the cell count is 710. Further, the inhibition was 5.4% (inactive) in test [1], -32.2% (inactive) in test [3], 13.3% (inactive) in test [7] and 26.9% (inactive) in test [8]. Besides, the inhibition of aggregation in test [2] was -0.4% (inactive). The nuclei count in test [2] worked out at 97.3%; in test [3], 104%. Further, the fluorescence slope in test [4] was -0.551 (inactive). Moreover, the NADPH fluorescence slope in test [5] was -2.5e-05 (inactive). Moreover, the slope in test [6] is 0.00722 (inactive).

`CCOC(=O)C1CCN(C(=O)C2(NC(=O)Nc3ccccc3Cl)CCCCC2)CC1`: in test [1], the cell count was determined as 568. Besides, the inhibition in test [1] is -4.9% (inactive); in test [3] it was -54.8% (inactive); in test [7], 15% (inactive); in test [8], 20.6% (inactive). Besides, in test [2], the inhibition of aggregation is -41.9% (inactive). Moreover, the nuclei count was determined as 107% in test [2] and 105% in test [3]. The fluorescence slope in test [4] was -0.626 (inactive). In addition, the NADPH fluorescence slope in test [5] is 5.4e-06 (inactive). Also, in test [6], the slope was 0.0059 (inactive).

For `Cc1cc2ccccc2c(=O)n1CC(=O)Nc1ccc2c(c1)OCO2`, in test [1], the cell count came out at 455. The inhibition in test [1] is 0% (inactive); in test [3], -85.2% (inactive); in test [7] it was 2.31% (inactive); in test [8], 23.9% (inactive). Besides, in test [2], the inhibition of aggregation was -12.3% (inactive). The nuclei count in test [2] is 108%; in test [3], 109%. Besides, the fluorescence slope in test [4] was -0.48 (inactive). Also, in test [5], the NADPH fluorescence slope was -2.6e-05 (inactive). Besides, the slope in test [6] was 0.00487 (inactive).
